From PubChem
Only some compounds are listed: those with a hit (about 8.1% of all), similar ones and a draw of the others.
KB-V1 MDR tox: KB-V1 MDR subline cytotoxicity; KB-V1 MDR cells viability, CellTiter-Glo, 72 h; Potency, µM (doses to about 46.1 µM), hits mostly cytotoxic; 400,000 compounds, 3.4% hits; AID 1347076; further: on the % scale 0 is the no-effect control and ±100 the full control effect; nearly all actives have a fitted effect of over 60% in size
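Luminescent ATP read-out (CellTiter-Glo, 10 min) measures survival of drug-selected KB-V1 MDR cells after 72 h, 37 degrees C compound exposure. Medium: phenol-red-free DMEM, 10% FBS. Values from fitted concentration-response curves.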
MCF10A rereplic: inducers of DNA re-replication in MCF 10A breast cells | MCF 10A DNA re-replication, Hoechst nuclear intensity, 48 h | Potency, µM (series often up to 46.1 µM), for the others: at the highest dose activity, positive = re-replication, usual class: activators | 350,000 compounds, 2.9% hits; further: % of control where 0% means no effect; nearly all actives have a fitted effect of over 50% in size
SW480 rerep: DNA re-replication induction in SW480 cells; AID 624297; 340,000 compounds, 1.8% hits; Potency, µM (titrated, usually from 46.1 µM), without a hit: at the highest dose re-replication activation, actives largely listed as activators; SW480 DNA re-replication, Hoechst DNA content imaging, 48 h; further: % of control where 0% means no effect; nearly all actives have a fitted effect of over 55% in size
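Quantitative HTS format with DMSO vehicle controls; 48 hr drug incubation at 37 C, then 40 min Hoechst staining and scanning imager measurement at 405 nm excitation.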
KB-3-1 cytotox: KB-3-1 parental cell cytotoxicity. KB-3-1 viability, CellTiter-Glo ATP luminescence, 72 h. Potency, µM (doses to about 46.1 µM), hits mostly cytotoxic. 400,000 compounds, 1.4% hits. AID 1347075; further: on the % scale 0 is the no-effect control and ±100 the full control effect; nearly all actives have a fitted effect of over 60% in size
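Parental KB-3-1 viability, qHTS format: 72 h compound exposure, 37 °C; CellTiter-Glo; media-only wells and DMSO plates as controls; concentration-effect fits on corrected data.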
ELG1 DNA repair: ELG1-dependent DNA repair inhibition; Potency, µM (series often up to 46.1 µM), inactives show top-dose activity change, negative = inhibition, usual class: inhibitors; HEK293T ELG1-luciferase reporter, luminescence, 16 h; DNA damage induced by 5-fluorouridine; 330,000 compounds, 2.3% hits; further: on the % scale 0 is the no-effect control and ±100 the full control effect; nearly all actives have a fitted effect of over 55% in size
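Step one: seed 2,000 cells per well. Step two: pin-transfer compound or DMSO alongside 5-fluorouridine. Step three: incubate 16 hr, 37 °C, 5% CO2. Step four: add ONE-Glo, wait 30 min, read luminescence.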
* marks the source's active call; other numbers are inactive results; i = inactive; ? = inconclusive; . = no result given; ! = not active in a repeat; [ ] = dose if it differs, or a comment. The call rests on the fitted dose curve; in most records, active means well fitted curve in the direction sought with a large enough effect; inconclusive means small, poorly fitted or top-dose-only effect, or another doubt; inactive means no such curve, though single readings can be large; an effect the other way counts as inactive or inconclusive. Potency means the concentration at half of the fitted maximal effect.

SMILES	KB-V1 MDR tox	MCF10A rereplic	SW480 rerep	KB-3-1 cytotox	ELG1 DNA repair
Cc1cc(C(=O)COc2ccccc2Cl)c(C)n1-c1ccc2c(c1)OCO2	13µM*	?	?	18µM*	?
CCOC(=O)c1sc(NC(=O)CSc2nc(C)cc(C)n2)c(C#N)c1C	8.2µM*	?	-1%	i	-13%
O=C(CSc1nc2ccc(Cl)cc2[nH]1)NC1CCCc2ccccc21 (configuration not stated)	i	?	4%	i	?
COc1ccc(/C=N/Nc2ncnc3sc4c(c23)CCCC4)cc1OC	?	?	?	18µM*	-26%
c1cc2c(cc1C1CCCCC1)c1c3n2CCCNC3CCC1 (configuration not stated)	?	?	18%[9.22 µM]	18µM*	1%
O=C1NC(c2ccc(Br)cc2)Nc2sc3c(c21)CCC3 (configuration not stated)	i	1%	-9%	i	?
Cc1cc(-c2n[nH]c(=S)n2/N=C/c2cccc(O)c2)n[nH]1	i	8%	11%	i	0%
O=[N+]([O-])c1ccc(O)c(N=Cc2sc3ccccc3c2O)c1	4.1µM*	-33%	?	16µM*	0%
COc1cccc2sc(Nc3nnc(-c4cccs4)o3)nc12	?	23µM*	9%	?	?
O=C(c1ccc(S(=O)(=O)N2CCCCC2)cc1)N1CCN(Cc2ccc3c(c2)OCO3)CC1	2.6µM*	12%	-6%	?	?
CC(=O)c1cccc(NC(=S)NC(=O)c2ccc(Cl)cc2)c1	?	0%	-3%	i	?
CC(C)c1ccc(C2(C)NC(=O)N(CC(=O)N3CCN(C(=O)c4cccs4)CC3)C2=O)cc1 (configuration not stated)	i	-6%	7%	i	?
C/C(=N\NC(=O)c1ccccc1Cl)c1ccccn1	i	?	?	?	?
CSc1ccc(CCNC(=O)C(C)n2c(C)c3cnn(-c4ccccc4)c(=O)c3c2C)cc1 (configuration not stated)	i	.	.	i	.
Cc1cccc(NC(=S)N/N=C/c2cccc(O)c2)c1C	6.5µM*	?	7.3µM*	3.3µM*	18µM*
Cc1ccc(/C=N/NC(=O)CN(Cc2ccccc2)S(=O)(=O)c2ccc3c(c2)OCCO3)cc1	5.8µM*	16%	?	i	?
CCOc1ccc(C(C)NC(=S)NC2CCCCC2)cc1OCC (configuration not stated)	?	-1%	-3%	i	23µM*
O=C(COc1ncnc2c1cnn2-c1ccccc1)Nc1ccc(S(=O)(=O)N2CCCCC2)cc1	21µM*	3%	-1%	i	?
COc1ccc(S(=O)(=O)Nc2ccc(Cc3ccncc3)cc2)cc1C	i	?	3%	i	?
CSc1nc2[nH]c(=O)n(O)c(=O)c2n1Cc1ccccc1	i	?	2.3µM*	?	.
Cc1cc(-c2ccc(C)c(S(=O)(=O)NCC3CCN(Cc4ccc(F)cc4)CC3)c2)on1	i	13%	2.9µM*	?	-20%
CCN(CC)CCN1C(=O)C(=O)/C(=C(/O)c2ccc(S(=O)(=O)N3CCOCC3)cc2)C1c1ccc(C)cc1 (configuration not stated)	?	2%	-28%	i	8%
CCOC(=O)CSc1nc2c(sc(=S)n2Cc2ccco2)c(=O)n1-c1ccccc1	i	12%	-5%	i	-18%
c1ccc(C2OC3c4cccc5cccc(c45)C3N2c2ccccc2)cc1 (configuration not stated)	i	18µM*	?	i	3%
CC(C)(C)NC(=O)CN(Cc1cccs1)C(=O)CN1C(=O)C(=O)c2ccccc21	i	2.1µM*	?	i	-3%
SMILES	KB-V1 MDR tox	MCF10A rereplic	SW480 rerep	KB-3-1 cytotox	ELG1 DNA repair
CCCCOc1ccc(S(=O)(=O)NNC(=O)C2Cc3c(ccc4ccccc34)O2)cc1 (configuration not stated)	i	21µM*	?	i	-5%
COc1ccc(-c2csc(NC(=S)NC(=O)/C=C/c3ccccc3)n2)cc1Br	12µM*	19%	-4%	?	2%
CC(=O)Nc1cccc(NC(=O)COC(=O)CO/N=C(\C)c2ccc3c(c2)OCO3)c1	i	?	-2%	i	14%
COc1ccc(CN2CCCN(CC(=O)Nc3cc(C)ccc3C)S2(=O)=O)cc1	i	.	.	i	.
CCc1nnc(NC(=O)c2nc(S(=O)(=O)Cc3ccc(C)cc3)ncc2Cl)s1	?	1.3µM*	93%	16µM*!	?
CCCn1cc(NC(=O)C2CC(c3cccc(Br)c3)=NO2)cn1 (configuration not stated)	i	23µM*	16µM*	i	-4%
O=C(CNC(=O)C(c1ccccc1)c1ccccc1)OCC(=O)c1ccc2ccccc2c1	i	.	.	i	.
Cc1ccccc1NC(=O)CSc1nc2ccccc2c(=O)n1C	?	10%	1%	?	15µM*
CCOCCCNCc1ccc(OC)cc1	i	1%	1%	i	0%
CCOC(=O)Nc1cccc2ccccc12	i	-4%	-2%	i	-1%
CCOc1cccc(C(=O)Nc2ccc3oc(-c4ccc(C(C)(C)C)cc4)nc3c2)c1	i	.	.	?	.
COc1ccc(C(C(=O)Nc2c(C)cccc2C)N2CCN(C)CC2)cc1 (configuration not stated)	i	.	.	i	.
CCOc1cc(/C=C2\C(=O)ON=C2c2ccccc2)cc(Br)c1O	?	9.2µM*	?	?	?
C/C(=N\NC(=O)c1cccc(Br)c1)c1ccccn1	1.5µM*	2.9µM*	?	?	?
COc1ccccc1NC(=O)c1csc2c1CCCC2	16µM*	24%	15%	i	?
Cc1cc(C)n2nc(SCC(=O)Nc3cc(Cl)ccc3C)nc2n1	?	.	.	i	.
CCN(CC(=O)Nc1c(Cl)cccc1Cl)C(=O)C1CCN(c2ncnc3sc(C)c(C)c23)CC1	i	3%	-1%	i	?
O=C(CSc1nnc2ccccn12)NNC(=O)c1cccc([N+](=O)[O-])c1	i	-7%	11%	i	2%
Cc1oc(-c2cccc(Br)c2)nc1CN1CCC(C(=O)NCc2ccccc2)CC1	i	.	.	i	.
NC(=O)c1cc(Br)cc2c3c([nH]c12)CCCC3	16µM*	?	?	8.2µM*	-16%
CC(=O)c1cccc(N(CC(=O)Nc2ccc(S(=O)(=O)N3CCOCC3)cc2)S(C)(=O)=O)c1	i	-2%	-14%	i	-1%
